Several values for one entry are separate records, joined by “and”; a condition that tells them apart may be missing. Identical values can stand only once. Compounds without any hit were thinned out: in the full panel of roughly 83,000, 20% have a hit.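 Treatment: one concentration, 48 hours, 96-well format. Scoring: percent growth, with anything below 10 considered active.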 Values without a mark were called inactive. Activity calls are given as the source filed them.
Test system: MDA-MB-468 breast
Experiment: NCI-60 one-dose screen, 48 h (100 = growth as untreated, 0 = no growth, -100 = all killed)
Conditions: 10 µM unless noted

| Compound | growth |
| --- | --- |
| OCC1OC(n2cnc3c(NCc4ccco4)ncnc32)C(O)C1O (stereo not given) | -82.8% (active) |
| [2H]C([2H])([2H])Oc1ccc(F)cc1/C=C/C(=O)/C=C(O)/C=C/c1cc(F)ccc1OC([2H])([2H])[2H] | 91.6% |
| Cc1c(Cl)c(C)c(Cc2c(C)c(Cl)c(C)c(Cl)c2O)c(O)c1Cl | -8.25% (active) |
| O=C1/C(=C/c2ccc(Oc3ccccc3)cc2)N=C(c2ccccc2)N1CCc1cccs1 | 108% |
| Clc1ccc(/C=N\N2CCCCCC2)cc1 | 106% and 122% |
| CN1CCN(c2ccc(NC3=C(Cl)C(=O)c4ncccc4C3=O)cc2C#N)CC1 | -65% (active) |
| CN1CCN(c2ccc(Nc3nc(NCCCNS(=O)(=O)c4ccc(C(F)(F)F)cc4)c4sccc4n3)cc2)CC1 | -80.9% (active) |
| O=C(Cc1ccc(/C=C/C(=O)c2ncc[nH]2)cc1)Nc1ccc(C(F)(F)F)cc1 | 15.1% |
| CCCc1n(Cc2ccc3ccccc3c2)c2ccccc2[n+]1Cc1ccc2ccccc2c1 | -44.7% (active) |
| Cc1cc(Cl)nc(N(CCNc2ccnc3cc(Cl)ccc23)Cc2ccco2)n1 | 29.9% |
| Cc1nc2sccn2c1-c1csc(Nc2cccc(Cl)c2C)n1 | -13% (active) |
| CCC(CC)C(=O)OC(C)COc1ccc(C(C)(C)C)cc1 (stereo not given) | 94.6% |
| Nc1n[nH]c2ccc([C@@H]3Nc4ccc5[nH]ncc5c4[C@H]4[C@H]5CCC(C5)[C@H]43)cc12 | 28.1% |
| Cc1cccc2c(=O)c3c(sc12)c(NCc1ccccc1)nc1ccccc13 | -12.7% (active) |
| CCCCCCCCCCCCCCCCC(Br)C(=O)O (stereo not given) | 96% |
| CC(C)N(CCCC#N)C(C)C | 104% |
| CN1CCN(c2ccc(NC(=O)c3cncnc3Nc3ccc(OCc4cccc(F)c4)c(Cl)c3)cc2)CC1 | 71.8% |
| Cc1nc(N)sc1-c1csc(Nc2ccc(C(F)(F)F)cc2)n1 | -28.9% (active) |
| COc1ccc([N+](=O)[O-])c(C(=O)O)c1 | 96.4% |
| O=C(/C=C/c1cccs1)c1ccc(Cl)nc1 | 103% |

| Compound | growth |
| --- | --- |
| O=C1C=Cc2ccccc2/C1=C/c1nc(-c2ccccc2)oc1O | 88.6% |
| CN(C)c1ccc2oc(=O)c3ccccc3c2c1 | 78.3% |
| C=CCn1c(SCC(=O)Nc2ccc(C(=O)/C=C/c3ccc(Cl)cc3)cc2)nnc1-c1ccc(Cl)cc1 | 89% |
| NS(=O)(=O)c1ccc(Nc2nc(N/N=C/c3ccc(Cl)cc3)nc(Nc3ccccc3)n2)cc1 | 66.6% |
| Cc1c(C(N)=O)sc2c1c(=O)n(Cc1ccccc1)c1nnc(S(=O)(=O)CC(=O)Nc3ccc(Cl)cc3)n21 | 33.2% |
| O=C(Nc1nc2ccccc2s1)c1ccc(F)cc1 | 94.1% |
| O=C(CSc1nc2ccccc2c(=O)n1-c1ccccc1)N/N=C/c1ccc(Oc2ccc(Cl)cc2)cc1 | 71.6% |
| O=C(Nc1ccc(N=Cc2c(O)[nH]c3ccccc23)cc1)Nc1nccs1 | -2.28% (active) |
| COc1ccc(-c2onc(N)c2-c2cc(OC)c3c(c2)OCO3)cc1 | -29.2% (active) |
| COc1ccc(/C=c2/c(=O)[nH]c3nc4sc(C)c(C)c4c(=O)n23)cc1 | 83.1% |
| C#C[C@]1(O)CC[C@H]2[C@@H]3CC=C4c5sc(C6CC6)nc5CC[C@]4(C)[C@H]3CC[C@@]21C | 68.4% |
| O=C1/C(=C/c2ccc(-c3ccccc3C(F)(F)F)o2)SC(=S)N1CCc1ccc(O)cc1 | 28.8% |
| COc1ccc(Oc2nc(Nc3ccc(N4CCOCC4)cc3)ncc2NC(=O)Nc2cccc(OC)c2)cc1 | 90.1% |
| Cc1ccc(NC(=O)c2cc(/C=C/C(=O)NO)cc(C(F)(F)F)c2)cc1Nc1nccc(-c2cccnc2)n1 | -24.4% (active) |
| CC1=C(CCCOC(=O)NCCCl)C2=C(C)C3(CC3)[C@@](C)(O)C(=O)C2=C1 | -55% (active) |
| OCCOCCN(Cc1ccccn1)Cc1cc(I)cc(I)c1O | 88% |
| O=[N+]([O-])c1ccc(OCCO)cc1 | 120% |
| COc1ccc(/C=C(/C(=O)N2CCCC2)c2cc(OC)c(OC)c(OC)c2)cc1 | 11.6% |
| CC1(C)CC[C@]2(C(=O)N3CCCN(CC#N)CC3)CC[C@]3(C)C(=CC[C@@H]4[C@@]5(C)CC[C@H](O)C(C)(C)[C@@H]5CC[C@]43C)[C@H]2C1 | 41.2% |
| CCN(CC)CCOc1ccc(/C=N/Nc2nc3c([nH]2)c(=O)n(C)c(=O)n3C)cc1 | 102% and 121% |
